“And” between values parts separate entries of the source, which are not always exact repeats. Equal entries are not always repeated. The panel holds about 83,000 compounds, 20% with a hit somewhere; the sample as a whole holds those more often.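 Testing used 96-well plates and a 48-hour single-concentration exposure. Example: -40 means 40% of the starting cells died.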 The source made the active and inactive calls. The calls were made as follows: active = growth percent below 10; inactive = the rest.

The values below come from PubChem BioAssay (NCI).

Some test systems named below: HCT-15 colon; HT29 colon; SNB-75 CNS; SNB-19 CNS; U251 CNS; PC-3 prostate; SK-MEL-5 melanoma; UACC-62 melanoma; LOX IMVI melanoma; SK-MEL-28 melanoma.
Assay in all cases: NCI-60 one-dose screen, 48 h (100 = growth as untreated, 0 = no growth, -100 = all killed)
Common to all, as to conditions: 10 µM unless noted

As to `CC(=O)Oc1cc(C(C)C)c(OCCN(C)C)cc1C`, the growth in the assay with HCT-15 colon was 105% (inactive) and 104% (inactive); in the assay with HT29 colon, 110% (inactive) and 115% (inactive); in the assay on SNB-75 CNS it was 102% (inactive) and 89.9% (inactive); in the assay with SNB-19 CNS it was 105% (inactive) and 98.2% (inactive); in the assay on U251 CNS, -90.7% (active) and 97.7% (inactive); in the assay with PC-3 prostate it was 92% (inactive) and 103% (inactive). In addition, the growth is 106% (inactive) and 103% (inactive) in the assay on SK-MEL-5 melanoma; 99.7% (inactive) and 94% (inactive) in the assay with UACC-62 melanoma; 94% (inactive) and 102% (inactive) with LOX IMVI melanoma; 119% (inactive) and 88.5% (inactive) in the assay with SK-MEL-28 melanoma.
In the case of `CC(C)(C)OC(=O)c1ccc(NCc2cc(O)ccc2O)cc1`, the growth was -30.1% (active) in the assay with HCT-15 colon; 73.5% (inactive) in the assay with HT29 colon; 30.5% (inactive) in the assay with SNB-75 CNS; 62.6% (inactive) in the assay on SNB-19 CNS; 20.5% (inactive) with U251 CNS; 12.5% (inactive) in the assay on PC-3 prostate. Also, the growth was 52.4% (inactive) in the assay on SK-MEL-5 melanoma, 8.79% (active) in the assay on UACC-62 melanoma and 8.43% (active) in the assay with SK-MEL-28 melanoma.
For the molecule `COc1ccc(/C=N/NC(N)=S)cc1`, the growth in the assay with HCT-15 colon is 106% (inactive); with HT29 colon it was 102% (inactive); with SNB-75 CNS, 87.7% (inactive); with SNB-19 CNS, 100% (inactive); in the assay on U251 CNS, 96.7% (inactive); in the assay with PC-3 prostate, 86.9% (inactive). Also, the growth in the assay on SK-MEL-5 melanoma is 104% (inactive); in the assay with UACC-62 melanoma it was 101% (inactive); with LOX IMVI melanoma it was 95.8% (inactive); with SK-MEL-28 melanoma, 112% (inactive).
Regarding `CC1NC(C)c2ccc3ccccc3c2O1` (stereo not given), the growth with HCT-15 colon is 106% (inactive); with HT29 colon it was 99.8% (inactive); in the assay on SNB-75 CNS, 85.6% (inactive); with SNB-19 CNS, 104% (inactive); in the assay on U251 CNS, 109% (inactive); in the assay with PC-3 prostate, 93.3% (inactive). The growth with SK-MEL-5 melanoma was 104% (inactive); in the assay on UACC-62 melanoma, 93.7% (inactive); in the assay with LOX IMVI melanoma, 97.7% (inactive); with SK-MEL-28 melanoma, 111% (inactive).
With `CCOc1ccc(/C=C\C(=O)O)cc1`, the growth in the assay with HCT-15 colon was 105% (inactive); with HT29 colon it was 105% (inactive); in the assay on SNB-75 CNS, 104% (inactive); with SNB-19 CNS, 106% (inactive); in the assay with U251 CNS, 103% (inactive); with PC-3 prostate, 102% (inactive). In addition, the growth with SK-MEL-5 melanoma was 108% (inactive); in the assay with UACC-62 melanoma, 109% (inactive); in the assay on LOX IMVI melanoma, 105% (inactive); in the assay with SK-MEL-28 melanoma, 107% (inactive).
Regarding `CC(=O)Oc1cc(C)c(OC(C)=O)c(C)c1C`, the growth is 98% (inactive) with HCT-15 colon; 114% (inactive) in the assay with HT29 colon; 132% (inactive) with SNB-75 CNS; 96.4% (inactive) in the assay with SNB-19 CNS; 104% (inactive) in the assay with U251 CNS; 90.5% (inactive) in the assay on PC-3 prostate. The growth in the assay with SK-MEL-5 melanoma was 91.4% (inactive); in the assay with UACC-62 melanoma it was 93.1% (inactive); in the assay on SK-MEL-28 melanoma it was 130% (inactive).
For the molecule `C/C=C(/C(=O)NC(N)=O)C(C)C`, the growth was 110% (inactive) in the assay on HCT-15 colon; 106% (inactive) in the assay with HT29 colon; 120% (inactive) in the assay on SNB-75 CNS; 110% (inactive) in the assay on SNB-19 CNS; 98.8% (inactive) with U251 CNS; 105% (inactive) in the assay on PC-3 prostate. Moreover, the growth in the assay with SK-MEL-5 melanoma is 115% (inactive); in the assay on UACC-62 melanoma, 110% (inactive); with SK-MEL-28 melanoma, 117% (inactive).
With `O=C(NC(CSSCC(NC(=O)OCc1ccccc1)C(=O)O)C(=O)O)OCc1ccccc1` (stereo not given), the growth is 90.9% (inactive) and 98.4% (inactive) in the assay on HCT-15 colon; 92.7% (inactive) and 96% (inactive) with HT29 colon; 78.4% (inactive) and 90.8% (inactive) with SNB-75 CNS; 93.2% (inactive) and 104% (inactive) in the assay on SNB-19 CNS; 84.2% (inactive) and 97.5% (inactive) in the assay on U251 CNS; 90.5% (inactive) and 73.1% (inactive) with PC-3 prostate. Further, the growth in the assay with SK-MEL-5 melanoma is 90% (inactive) and 102% (inactive); with UACC-62 melanoma, 91.5% (inactive) and 102% (inactive); in the assay on SK-MEL-28 melanoma it was 96.6% (inactive) and 104% (inactive).
`COc1cc([C@@H]2c3cc4c(cc3[C@H](O)[C@H]3COC(=O)[C@@H]23)OCO4)cc(OC)c1OC`: the growth in the assay with HCT-15 colon was 29.2% (inactive) and 10.5% (inactive); in the assay on HT29 colon it was 2.22% (active) and -8.13% (active); in the assay with SNB-75 CNS, 19.4% (inactive) and 12.9% (inactive); in the assay with SNB-19 CNS, 27.3% (inactive) and 12.9% (inactive); with U251 CNS, 16.4% (inactive) and 26.2% (inactive); in the assay on PC-3 prostate, 26.9% (inactive) and 6.21% (active). Further, the growth in the assay with SK-MEL-5 melanoma is -27.1% (active) and -44% (active); in the assay on UACC-62 melanoma, 19.9% (inactive) and 68.1% (inactive); with LOX IMVI melanoma, 23.3% (inactive) and 15.6% (inactive); in the assay with SK-MEL-28 melanoma, 28.4% (inactive) and -24% (active).
In the case of `CC(=O)Oc1ccc(C2(c3ccc(OC(C)=O)cc3)C(=O)Nc3ccccc32)cc1`, the growth in the assay on HCT-15 colon is 67.3% (inactive) and 73% (inactive); with HT29 colon, 112% (inactive) and 131% (inactive); with SNB-75 CNS, 85.3% (inactive) and 158% (inactive); in the assay with SNB-19 CNS, 108% (inactive) and 101% (inactive); with U251 CNS, 108% (inactive) and 102% (inactive); with PC-3 prostate, 65.3% (inactive) and 52.3% (inactive). The growth in the assay with SK-MEL-5 melanoma was 96.8% (inactive) and 95% (inactive); in the assay on UACC-62 melanoma it was 84.2% (inactive) and 87.3% (inactive); in the assay with SK-MEL-28 melanoma, 99.6% (inactive) and 108% (inactive).
For the molecule `Nc1c(S(=O)(=O)O)cc(Br)c2c1C(=O)c1ccccc1C2=O`, the growth was 107% (inactive) and 114% (inactive) in the assay with HCT-15 colon; 100% (inactive) and 108% (inactive) with HT29 colon; 86.7% (inactive) and 90.7% (inactive) in the assay on SNB-75 CNS; 111% (inactive) and 107% (inactive) with SNB-19 CNS; 102% (inactive) and 105% (inactive) with U251 CNS; 92% (inactive) and 84.9% (inactive) in the assay with PC-3 prostate. Also, the growth was 99.6% (inactive) and 90.8% (inactive) with SK-MEL-5 melanoma; 108% (inactive) and 104% (inactive) in the assay with UACC-62 melanoma; 102% (inactive) and 103% (inactive) with LOX IMVI melanoma; 109% (inactive) and 113% (inactive) in the assay on SK-MEL-28 melanoma.
